Results with a measured potency or affinity are listed apart. Values without a mark were called inactive.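 The calls were made as follows: active = fitted half-maximal dose no more than twice the top valid tested dose, for compounds that lower signal; inconclusive = fit invalid, or curve flat with activity between -70 and -30; inactive = potency past limit, curve flat within ±30, or signal increasing.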
Molecular target: NAD-dependent protein deacylase sirtuin-5, mitochondrial (Homo sapiens) (UniProt Q9NXA8)
Test: SIRT5 deacylase inhibitors, dose response, biochemical, fluorescence imaging, cherry-pick, set 6 (AID 720597);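 also: lower AMC signal can also come from blocking the trypsin step; 0% = median of neutral control wells and -100% = median of positive control wells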
Conditions: Purified SirT5, succinyl-peptide-AMC/trypsin fluorescence; series mostly up to 15 µM; activity change, negative = inhibition: at the top concentration

Sequence of NAD-dependent protein deacylase sirtuin-5, mitochondrial (Homo sapiens) (Q9NXA8 whole entry, looked up): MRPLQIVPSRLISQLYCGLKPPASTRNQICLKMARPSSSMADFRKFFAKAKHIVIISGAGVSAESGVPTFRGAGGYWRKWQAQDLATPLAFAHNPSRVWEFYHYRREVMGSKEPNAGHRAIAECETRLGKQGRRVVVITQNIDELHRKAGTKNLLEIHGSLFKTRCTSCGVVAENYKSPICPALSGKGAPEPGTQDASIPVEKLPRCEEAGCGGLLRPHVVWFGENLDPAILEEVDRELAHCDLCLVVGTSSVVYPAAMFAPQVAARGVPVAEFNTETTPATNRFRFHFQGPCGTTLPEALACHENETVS

Compared with `COc1ccc(S(=O)(=O)N(C)C[C@@H]2OCCCC[C@H](C)Oc3ccc(NS(=O)(=O)c4ccc(C)cc4)cc3C(=O)N([C@H](C)CO)C[C@@H]2C)cc1`, `COc1ccc(S(=O)(=O)N(C)C[C@H]2OCCCC[C@H](C)Oc3ccc(NS(=O)(=O)c4ccc(Cl)cc4)cc3C(=O)N([C@H](C)CO)C[C@H]2C)cc1` is lower in “activity change, negative = inhibition” value: -0.742% for the first, -2.51% for the second.

Going from `COc1ccc(S(=O)(=O)Nc2ccc3c(c2)CC(=O)N([C@@H](C)CO)C[C@@H](C)[C@H](CN(C)Cc2ccc(C(F)(F)F)cc2)O3)cc1` to `C[C@@H]1CN([C@H](C)CO)C(=O)Cc2cc(NS(=O)(=O)c3ccc(F)cc3)ccc2O[C@H]1CN(C)Cc1ccc(C(F)(F)F)cc1`, the “activity change, negative = inhibition” value falls from 8.76% to -21.2%.

Going from `CNC[C@H]1Oc2ccc(NC(=O)Nc3ccc(F)cc3)cc2CC(=O)N([C@H](C)CO)C[C@H]1C` to `Cc1ccc(S(=O)(=O)Nc2ccc3c(c2)CC(=O)N([C@@H](C)CO)C[C@@H](C)[C@H](CN(C)Cc2ccc(Oc4ccccc4)cc2)O3)cc1`, the “activity change, negative = inhibition” value falls from 3.19% to -17%.

Compared with `C[C@@H]1CN([C@@H](C)CO)S(=O)(=O)c2ccc(C3=CCCCC3)cc2O[C@@H]1CN(C)C(=O)Cc1ccccc1`, `COc1cccc(S(=O)(=O)N(C)C[C@@H]2Oc3cc(C4=CCCC4)ccc3S(=O)(=O)N([C@H](C)CO)C[C@H]2C)c1` is higher in “activity change, negative = inhibition” value: -17.8% for the first, 1.6% for the second.

Going from `O=C(C[C@@H]1C[C@H]2c3cc(NC(=O)Nc4ccccc4F)ccc3O[C@H]2[C@H](CO)O1)NCC1CC1` to `O=C(C[C@@H]1C[C@H]2c3cc(NC(=O)Nc4ccc(C(F)(F)F)cc4)ccc3O[C@H]2[C@H](CO)O1)NCc1ccc2c(c1)OCO2`, the “activity change, negative = inhibition” value falls from 29.4% to -16.5%.

Going from `C[C@H](CO)N1C[C@H](C)[C@H](CN(C)S(=O)(=O)c2ccc(F)cc2)Oc2c(NC(=O)c3nc4ccccc4s3)cccc2C1=O` to `Cc1ccc(S(=O)(=O)Nc2ccc3c(c2)C(=O)N([C@@H](C)CO)C[C@H](C)[C@@H](CN(C)S(=O)(=O)c2ccccc2)OCCCC[C@@H](C)O3)cc1`, the “activity change, negative = inhibition” value falls from 4.27% to -1.09%.

First: CCCNC(=O)N1[C@@H]2Cn3c(cccc3=O)[C@H]1[C@@H](C(=O)N1CCC(Cc3ccccc3)CC1)[C@@H]2CO
Second: O=C(NC1CCCCC1)[C@@H]1[C@@H](CO)[C@@H]2Cn3c(cccc3=O)[C@H]1N2CC1CCCCC1
The “activity change, negative = inhibition” value of the first is lower: 2.68% for the first, 30.8% for the second.

Compared with `COc1ccc(NC(=O)N(C)C[C@@H]2OCc3ccccc3-c3c(n(C)c4ccccc34)C(=O)N([C@@H](C)CO)C[C@@H]2C)cc1`, `C[C@@H]1CN([C@@H](C)CO)C(=O)c2cc(NC(=O)Cc3ccccc3)ccc2O[C@@H]1CN(C)Cc1ccc(Oc2ccccc2)cc1` is higher in “activity change, negative = inhibition” value: 2.24% for the first, 44.1% for the second.

Compared with `CO[C@H]1CN(C)C(=O)c2cccc(C#N)c2OC[C@H]2O[C@H](CC[C@@H]2OC)CCN(C)C(=O)[C@H]1C`, `COc1ccccc1NC(=O)N1CC(=O)N2[C@H](CO)[C@@H](c3ccc(C#CC4CC4)cc3)[C@H]2C1` is lower in “activity change, negative = inhibition” value: 17.8% for the first, -19.2% for the second.

Going from `O=C(CN1CCOCC1)N1CCCCN2[C@H](C1)[C@H](c1ccc(-c3ccccc3)cc1)[C@@H]2CO` to `COc1ccc(S(=O)(=O)N2CCCCN3[C@H](CO)[C@@H](c4ccc(C#CC5CC5)cc4)[C@@H]3C2)cc1`, the “activity change, negative = inhibition” value falls from -9.5% to -31%.

Going from `C[C@@H]1CN([C@H](C)CO)C(=O)c2cc(NS(=O)(=O)c3ccc(F)cc3)ccc2O[C@@H](C)CCCCO[C@@H]1CN(C)CC1CCCCC1` to `C[C@H](CO)N1C[C@H](C)[C@@H](CN(C)Cc2ccc(C(F)(F)F)cc2)OCCCC[C@H](C)Oc2ccc(NS(=O)(=O)c3ccc(F)cc3)cc2C1=O`, the “activity change, negative = inhibition” value falls from -21.2% to -23.3%.

Going from `C[C@@H](O)C#Cc1ccc2c(c1)O[C@H](CN(C)Cc1ccc(-c3ccccc3)cc1)[C@@H](C)CN([C@@H](C)CO)S2(=O)=O` to `C[C@@H]1CN([C@H](C)CO)C(=O)c2cc(NC(=O)NC3CCCCC3)ccc2O[C@@H](C)CCCCO[C@@H]1CN(C)Cc1ccc(Cl)c(Cl)c1`, the “activity change, negative = inhibition” value rises from -24.7% to 3.17%.

For `O=C(C1CCC1)N1CC[C@H]2[C@H](CO)Nc3ccc(C#Cc4cccc(F)c4)cc3[C@H]21`, the “activity change, negative = inhibition” value was -12.4%.

First: CC1c2nc3ccccc3n2C(CC(=O)NCc2ccc(Cl)cc2)C(=O)N1Cc1ccccc1 (stereo not drawn)
Second: COCC(=O)Nc1ccc2c(c1)C(=O)N(C)C[C@@H](OC)[C@H](C)CN(Cc1ccccn1)[C@H](C)CO2
The “activity change, negative = inhibition” value of the first is higher: 14.9% [at 16 µM] for the first, 7.75% [at 16 µM] for the second.

`C[C@H]1CN([C@@H](C)CO)C(=O)c2cc(NC(=O)CCCCCC(=O)Nc3ccccc3N)ccc2O[C@H]1CN(C)Cc1ccc(Cl)c(Cl)c1` was tested, and the “activity change, negative = inhibition” value was 11.9% [at 12 µM].
